Test results from PubChem BioAssay (Tox21).
Inconclusive results are not listed. Activity calls are given as the source filed them. Unless noted, the call rests on the fitted dose curve; in most records, active means well fitted curve in the direction sought with a large enough effect in the repeat runs; inconclusive means weak or mixed curves; inactive means no such curve, though single readings can be large; an effect the other way counts as inactive or inconclusive.

Experiments:
[1] = A CellTox Green Cytotoxicity Assay to monitor cytotoxicity in HEK293 cells - 16 hour (AID 1224888); further: on the % scale 0 is the no-effect control and ±100 the full control effect; nearly all actives have a fitted effect of over 35% in size
Method in brief: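 Fluorescence intensity, read at 0, 8, 16, 24, 32 and 40 h of compound treatment, reflected dye binding to DNA of dead HEK293 cells; compounds (23 nL, DMSO) were added 5 h after plating cells with reagent.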

[2] = qHTS RealTime-Glo MT Cell Viability Assay in HepG2 cells - 0 hour (AID 1224889); further: on the % scale 0 is the no-effect control and ±100 the full control effect; nearly all actives have a fitted effect of over 50% in size
Method in brief: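 HepG2 cells were seeded at 600 cells/well together with NanoLuc luciferase and a cell-permeant prosubstrate, preincubated 5 h at 37 C/5% CO2, then pin-dosed with compounds in DMSO. Nonlytic luminescence from viable cells was read at each time point.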

[3] = qHTS assay to identify small molecule antagonists of the estrogen receptor alpha (ER-alpha) signaling pathway using the BG1 cell line in the presence of 0.1 nM 17-beta-estradiol - cell viability counter screen (AID 1259241); further: on the % scale 0 is the no-effect control and ±100 the full control effect; nearly all actives have a fitted effect of over 40% in size
Method in brief: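 VM7Luc4E2 cells (endogenous full-length ER-alpha, 4xERE-luciferase), cultured 5 days in charcoal-stripped serum, exposed to compounds with 0.1 nM 17beta-estradiol (final) for 22 hr at 37C. Viability read in same wells as live-cell protease fluorescence after 30 min.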

[4] = qHTS assay to identify small molecule antagonists of the androgen receptor (AR) signaling pathway using the MDA cell line in the presence of 0.5 nM R1881 - cell viability counter screen (AID 1259242); further: on the % scale 0 is the no-effect control and ±100 the full control effect; nearly all actives have a fitted effect of over 45% in size
Method in brief: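 Viability of MDA-kb2 cells was multiplexed with the luciferase AR readout; after 16 hr with compounds and R1881 at 0.5 nM final, CellTiter-Fluor fluorescence was recorded.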

[5] = target: Androgen receptor (Homo sapiens) (UniProt P10275); test: qHTS assay to identify small molecule antagonists of the androgen receptor (AR) signaling pathway using the MDA cell line in the presence of 0.5 nM R1881 (AID 1259243); further: potency means the concentration at half of the fitted maximal effect; nearly all actives have a fitted effect of over 50% in size
Chain of Androgen receptor (Homo sapiens) (P10275 whole entry, looked up): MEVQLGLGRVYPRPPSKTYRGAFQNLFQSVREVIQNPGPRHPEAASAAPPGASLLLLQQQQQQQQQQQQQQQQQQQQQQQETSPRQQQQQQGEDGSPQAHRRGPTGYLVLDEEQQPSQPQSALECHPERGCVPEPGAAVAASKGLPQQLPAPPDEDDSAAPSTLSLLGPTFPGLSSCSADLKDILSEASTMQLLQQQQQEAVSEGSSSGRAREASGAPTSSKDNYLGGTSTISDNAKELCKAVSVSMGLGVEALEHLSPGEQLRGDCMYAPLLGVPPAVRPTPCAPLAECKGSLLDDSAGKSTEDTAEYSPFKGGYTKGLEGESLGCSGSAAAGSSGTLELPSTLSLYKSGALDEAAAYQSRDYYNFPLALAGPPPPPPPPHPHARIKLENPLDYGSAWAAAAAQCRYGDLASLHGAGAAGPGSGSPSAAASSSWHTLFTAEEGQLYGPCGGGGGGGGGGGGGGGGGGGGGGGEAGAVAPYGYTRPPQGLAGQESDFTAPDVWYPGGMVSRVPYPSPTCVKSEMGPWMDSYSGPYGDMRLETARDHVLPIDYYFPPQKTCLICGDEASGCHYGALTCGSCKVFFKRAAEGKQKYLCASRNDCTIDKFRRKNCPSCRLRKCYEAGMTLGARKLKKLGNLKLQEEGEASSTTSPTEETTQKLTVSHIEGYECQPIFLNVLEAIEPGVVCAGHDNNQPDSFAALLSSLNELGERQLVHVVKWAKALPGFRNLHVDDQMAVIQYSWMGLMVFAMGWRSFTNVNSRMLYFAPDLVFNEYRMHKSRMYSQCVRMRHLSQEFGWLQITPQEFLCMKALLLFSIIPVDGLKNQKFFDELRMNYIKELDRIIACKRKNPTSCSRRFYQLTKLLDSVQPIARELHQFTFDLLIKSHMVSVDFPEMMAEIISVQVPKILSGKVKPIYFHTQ
Method in brief: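 Reporter cells cultured without CO2 receive test chemicals, then 0.5 nM R1881 final; after 16 hr at 37C, ONE-Glo is added and light output recorded.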

[6] = target: Estrogen receptor (Homo sapiens) (UniProt P03372); test: qHTS assay to identify small molecule antagonists of the estrogen receptor alpha (ER-alpha) signaling pathway using the BG1 cell line in the presence of 0.1 nM 17-beta-estradiol (AID 1259244); further: on the % scale 0 is the no-effect control and ±100 the full control effect; nearly all actives have a fitted effect of over 50% in size
Chain of Estrogen receptor (Homo sapiens) (P03372 whole entry, looked up): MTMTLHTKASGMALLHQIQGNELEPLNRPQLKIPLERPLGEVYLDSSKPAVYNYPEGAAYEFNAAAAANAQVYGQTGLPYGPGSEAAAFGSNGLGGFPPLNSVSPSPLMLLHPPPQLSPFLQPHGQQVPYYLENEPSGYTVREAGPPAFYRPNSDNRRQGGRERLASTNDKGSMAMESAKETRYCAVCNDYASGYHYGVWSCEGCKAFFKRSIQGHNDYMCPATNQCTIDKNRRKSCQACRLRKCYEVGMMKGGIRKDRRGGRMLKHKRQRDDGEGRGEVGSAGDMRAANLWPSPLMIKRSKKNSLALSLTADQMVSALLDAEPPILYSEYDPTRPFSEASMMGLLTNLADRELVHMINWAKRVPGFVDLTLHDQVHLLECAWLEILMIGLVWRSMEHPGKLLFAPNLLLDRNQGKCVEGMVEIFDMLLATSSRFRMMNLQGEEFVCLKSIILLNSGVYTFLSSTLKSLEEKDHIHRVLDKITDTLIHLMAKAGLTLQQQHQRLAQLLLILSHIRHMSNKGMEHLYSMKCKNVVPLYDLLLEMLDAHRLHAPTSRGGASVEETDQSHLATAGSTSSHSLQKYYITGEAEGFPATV
Method in brief: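 Estradiol at 0.1 nM (final) stimulates the endogenous ER-alpha of VM7Luc4E2 cells carrying an ERE-driven luciferase; compounds are co-incubated 22 h at 37C and luciferase output quantified by luminescence.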

[7] = qHTS assay to identify small molecule HDAC inhibitors (AID 1259364); further: potency means the concentration at half of the fitted maximal effect;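 further: wild-type HCT-116 cells with endogenous class I/II HDAC activity; nearly all actives have a fitted effect of over 45% in size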; on activity change, negative = inhibition: top concentration of the series differs between compounds; on the % scale 0 is the no-effect control and ±100 the full control effect
Method in brief: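 Read-out: luminescence of HDAC-Glo I/II reagent, 30 min RT, reflecting class I/II deacetylase activity in whole HCT-116 cells pre-exposed 2 h to DMSO-dissolved compounds.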

[8] = qHTS assay to identify small molecule HDAC inhibitors - cell viability counter screen (AID 1259365); further: series mostly up to about 92 µM; on the % scale 0 is the no-effect control and ±100 the full control effect; nearly all actives have a fitted effect of over 50% in size
Method in brief: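 Wild-type HCT-116 cells, 1,500/well, cultured overnight, then compound-treated 2 h at 37 C. Viability measured as ATP luminescence with CellTiter-Glo after 30 min at room temperature.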

[9] = qHTS assay to identify small molecule agonists of the sonic hedgehog signaling (Shh) pathway - cell viability counter screen (AID 1259366)
Method in brief: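 NIH/3T3-derived Gli1-Luc reporter cells, 2,000 per well, received compound after 4 h and were treated about 23 h at 37C. Viability measured in the same wells by CellTiter-Fluor fluorescence after 1 h.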

[10] = qHTS assay to identify small molecule agonists of the sonic hedgehog signaling (Shh) pathway (AID 1259368; calls by dose curve;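 further: NIH/3T3-derived 3T3Gli1-Luc cells carrying a stable Gli1-driven firefly luciferase reporter; series mostly up to about 92 µM; on the % scale 0 is the no-effect control and ±100 the full control effect; nearly all actives have a fitted effect of over 15% in size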)
Method in brief: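 A Gli1 transcriptional response element controlled firefly luciferase in 3T3Gli1-Luc cells. Compounds and a positive control were added 4 hr after plating, and cells were incubated a further 24 hr at 37 C before luminescence detection.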

[11] = target: Estrogen receptor beta (Homo sapiens) (UniProt Q92731); test: qHTS assay to identify small molecule agonists of the estrogen receptor beta (ER-beta) signaling pathway (AID 1259377; active means well fitted activation curve with a large enough effect in the signal ratio in the repeat runs, not every such curve was filed as active; the % refers to the signal ratio; further: potency means the concentration at half of the fitted maximal effect; on activation: on the % scale 0 is the no-effect control and ±100 the full control effect)
Chain of Estrogen receptor beta (Homo sapiens) (Q92731 whole entry, looked up): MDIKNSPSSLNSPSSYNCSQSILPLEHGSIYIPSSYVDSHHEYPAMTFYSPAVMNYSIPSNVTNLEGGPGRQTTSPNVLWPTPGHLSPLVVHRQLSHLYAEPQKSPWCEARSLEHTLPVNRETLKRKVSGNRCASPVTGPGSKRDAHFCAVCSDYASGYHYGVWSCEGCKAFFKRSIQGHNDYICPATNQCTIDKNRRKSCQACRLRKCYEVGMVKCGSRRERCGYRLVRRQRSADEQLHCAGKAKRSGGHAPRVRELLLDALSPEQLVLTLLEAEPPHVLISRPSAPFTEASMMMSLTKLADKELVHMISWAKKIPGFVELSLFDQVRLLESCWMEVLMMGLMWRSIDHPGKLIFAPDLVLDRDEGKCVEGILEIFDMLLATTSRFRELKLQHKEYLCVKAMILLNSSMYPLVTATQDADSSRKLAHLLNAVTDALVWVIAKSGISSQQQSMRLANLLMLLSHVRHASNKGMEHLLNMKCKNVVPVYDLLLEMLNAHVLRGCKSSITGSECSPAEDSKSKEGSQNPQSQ
Method in brief: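 ER-beta-UAS-bla HEK293T cells in medium with 2% charcoal-stripped FBS were exposed to compounds for 16 h at 37C. Beta-lactamase reporter activity was read as fluorescence after 2 h with LiveBLAzer B/G FRET substrate at room temperature.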

[12] = qHTS assay to identify small molecule agonists of the androgen receptor (AR) signaling pathway in the presence of an antagonist - cell viability counter screen (AID 1259379);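 further: MDA-kb2 human breast cancer cells carrying an MMTV luciferase reporter; series mostly up to about 92 µM; on the % scale 0 is the no-effect control and ±100 the full control effect; nearly all actives have a fitted effect of over 25% in size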
Method in brief: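 Seed MDA-kb2 at 3,000 cells/well; incubate 5 hr, 37C, 0% CO2. Add nilutamide to 3.0uM final, then pin compounds at 15 concentrations. Incubate 16 hr. Add CellTiter-Fluor at 15 hr, read fluorescence after 1 hr.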

[13] = qHTS assay to identify small molecule agonists of the estrogen receptor beta (ER-beta) signaling pathway - cell viability counter screen (AID 1259380); further: on the % scale 0 is the no-effect control and ±100 the full control effect; nearly all actives have a fitted effect of over 30% in size
Method in brief: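 CellTiter-Glo read, 30 min RT, same wells as bla assay; cells ER-beta-UAS-bla HEK293T; 16 hr compound, 37C; medium 2% charcoal-stripped FBS.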

[14] = target: Androgen receptor (Homo sapiens) (UniProt P10275); test: qHTS assay to identify small molecule agonists of the androgen receptor (AR) signaling pathway in the presence of an antagonist (AID 1259381; calls by dose curve; further: on the % scale 0 is the no-effect control and ±100 the full control effect; nearly all actives have a fitted effect of over 15% in size)
Method in brief: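 Test compounds at 15 concentrations were incubated for 16hr with MDA-kb2 reporter cells in presence of 3.0uM nilutamide (final). Signal: ONE-Glo luciferase luminescence.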

[15] = A CellTox Green Cytotoxicity Assay to monitor cytotoxicity in HepG2 cells - 8 hour (AID 1224890); further: on the % scale 0 is the no-effect control and ±100 the full control effect; nearly all actives have a fitted effect of over 45% in size
Method in brief: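 Using 1536-well format, dye-containing HepG2 suspension was seeded, allowed 5 h at 37 C/5% CO2, dosed by pintool with compounds, positive and negative controls, and imaged for fluorescence across 40 h.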

[16] = qHTS assay to identify small molecule antagonists of the sonic hedgehog signaling (Shh) pathway - cell viability counter screen (AID 1259367); further: on the % scale 0 is the no-effect control and ±100 the full control effect; nearly all actives have a fitted effect of over 55% in size
Method in brief: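 Cells: 3T3 Gli1-Luc, 2,000/well, 4 hr pre-incubation. Compounds in DMSO, then conditioned medium. Incubation 24 hr, 37C, 5% CO2. CellTiter-Fluor at 23 hr, 1 hr, fluorescence.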

[17] = qHTS assay to identify small molecule antagonists of the sonic hedgehog signaling (Shh) pathway (AID 1259369; calls by dose curve; further: on the % scale 0 is the no-effect control and ±100 the full control effect; nearly all actives have a fitted effect of over 45% in size)
Method in brief: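 For antagonist detection, the reporter line received test compounds together with conditioned medium, incubated 24hr at 37 C, 5% CO2, then luminescence was recorded following 30min room-temperature luciferase reagent incubation.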

[18] = target: Estrogen receptor beta (Homo sapiens) (UniProt Q92731); test: qHTS assay to identify small molecule antagonists of the estrogen receptor beta (ER-beta) signaling pathway (AID 1259378; active means well fitted inhibition curve with a large enough effect in the signal ratio in the repeat runs, not every such curve was filed as active; the % refers to the signal ratio; further: on the % scale 0 is the no-effect control and ±100 the full control effect)
Method in brief: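 Antagonist mode: compounds added to beta-lactamase reporter HEK293T ER-beta-UAS cells stimulated with E2 (1nM final), 16 hr at 37C. LiveBLAzer B/G FRET substrate, 2 hours room temperature, fluorescence read-out.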

[19] = qHTS assay to identify small molecule antagonists of the estrogen receptor beta (ER-beta) signaling pathway - cell viability counter screen (AID 1259382);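 further: HEK293T cells carrying ER-beta-UAS-bla reporter stimulated with estradiol; series mostly up to about 92 µM; on the % scale 0 is the no-effect control and ±100 the full control effect; nearly all actives have a fitted effect of over 55% in size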
Method in brief: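 In this multiplexed counter screen, cells were seeded at 2,000 per well in medium with 2% charcoal-stripped FBS and incubated 6 hr before compound and 1nM final E2 were added. Sixteen hours later, ATP-based luminescence reported viability.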

[20] = qHTS assay to identify small molecule phospholipidosis (PLD) inducers (AID 1259344; active means well fitted curve in the direction sought with a large enough effect; an effect the other way counts as inactive or inconclusive; further: on the % scale 0 is the no-effect control and ±100 the full control effect)
Method in brief: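 Phospholipidosis is scored by imaging LipidTOX-stained pits in HepG2 cells exposed to compound for 24 h at 37 C; pit counts and integrated intensities per well and per cell serve as outputs.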

CCC(=O)Oc1ccc2c(c1)CC[C@@H]1[C@@H]2CC[C@@]2(C)[C@H]1C[C@@H](OC(=O)CC)[C@@H]2OC(=O)CC
active: Potency [5] 8.41 µM | Potency [11] 0.0211 µM
inactive: Potency [1] | Potency [2] | outcome [3] | outcome [4] | outcome [6] | Potency [7] | outcome [8] | outcome [9] | outcome [10] | outcome [12] | outcome [13] | outcome [14]

O=Cc1ccccc1Cl
inactive: Potency [2] | Potency [15] | outcome [3] | outcome [4] | Potency [7] | outcome [9] | outcome [16] | outcome [10] | Potency [17] | Potency [11] | Potency [18] | outcome [12] | outcome [19]

CC(O)CC(C)O (configuration not stated)
inactive: Potency [2] | Potency [15] | outcome [3] | outcome [4] | Potency [7] | outcome [8] | outcome [16] | outcome [10] | Potency [17] | outcome [19]

CC/C=C\CCOC(=O)c1ccccc1O
inactive: Potency [1] | Potency [2] | outcome [3] | outcome [4] | outcome [6] | outcome [9] | Potency [17] | Potency [11] | Potency [18] | outcome [12] | outcome [13] | outcome [19]
active: Potency [7] 15.4 µM

O=C1CCCCO1
inactive: Potency [1] | Potency [2] | Potency [15] | outcome [4] | outcome [6] | Potency [7] | outcome [8] | outcome [16] | Potency [17] | Potency [11] | Potency [18] | outcome [12] | outcome [19]

CCC(=O)CC
inactive: Potency [1] | Potency [2] | Potency [15] | outcome [4] | Potency [7] | outcome [8] | outcome [9] | outcome [16] | outcome [10] | Potency [17] | outcome [12] | outcome [13]

CC1(C)CC(OC(=O)CCCCCCCCC(=O)OC2CC(C)(C)NC(C)(C)C2)CC(C)(C)N1
inactive: activity change [1] -6.19% [at 15.8 µM, active compounds read high] | activity change, negative = cytotoxicity [2] 5.75% [at 15.8 µM] | cytotoxicity increase [15] -0.141% [at 15.8 µM] | viability change, negative = cytotoxic [4] 0.781% [at 19 µM] | activity change, negative = inhibition [6] -2.8% [at 19 µM] | activity change, negative = cytotoxicity [8] -7.5% [at 19 µM] | viability change, negative = cytotoxic [9] -15.1% [at 19 µM] | activity change [10] 0.253% [at 18.9 µM] | activity change, negative = inhibition [17] -29.1% [at 19 µM] | activation [11] -4.04% [at 19 µM] | activity, negative = inhibition [18] -12.7% [at 19 µM] | activity change, negative = cytotoxicity [12] 0.897% [at 19 µM] | activity change, negative = cytotoxicity [19] -21.6% [at 19 µM]

O=C(O)CCCCCC(=O)O
inactive: Potency [2] | Potency [15] | outcome [3] | outcome [4] | outcome [6] | Potency [7] | outcome [8] | outcome [9] | outcome [16] | outcome [10] | Potency [17] | Potency [11] | Potency [18] | outcome [12] | outcome [13] | outcome [19]

CC(=O)Nc1ccc(OC(=O)c2ccccc2OC(C)=O)cc1
inactive: Potency [2] | Potency [15] | outcome [3] | outcome [4] | outcome [6] | outcome [20] | outcome [9] | outcome [16] | outcome [10] | outcome [12] | outcome [13] | outcome [19]
active: Potency [7] 23.7 µM
